Active and inactive are the calls of the source. The calls were made as follows: active = hit-call score of the fitted dose curve at least 0.9, where 1 is the maximum; inactive = score below 0.9.
Experiment: ATG_GATA_CIS: Attagene CIS-FACTORIAL HepG2 Assay for human GATA Binding Protein (AID 2282944)
Conditions: HepG2 GATA cis-element reporter, Attagene multiplex mRNA; actives raise or lower the signal
How it was run: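 Read-out: fluorescent reporter mRNA fragments resolved by capillary electrophoresis after RT-PCR. Human liver HepG2 cells carried transiently transfected cis-regulated reporter constructs; chemicals incubated 24 h; gain or loss of signal fitted relative to DMSO.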

SMILES	outcome
Oc1cc2ccccc2c2ccccc12	inactive
CC(C)(C)CC(C)(C)c1ccc(O)c(-n2nc3ccccc3n2)c1	inactive
Cc1ccc(S(=O)(=O)O)c(C)c1	inactive
CCCCCCCCC(=O)O	inactive
CN1CCN(c2ccccc2/C=C2\SCCN(c3ccc(Cl)c(Cl)c3)C2=O)CC1	inactive
c1ccc2c(c1)Cc1ccccc1-2	inactive
FC(F)(I)C(F)(F)C(F)(F)C(F)(F)C(F)(F)C(F)(F)I	inactive
CC(C)(C)c1ccc(O)c(C(C)(C)C)c1	inactive
O=C(OCCOCCOC(=O)c1ccccc1)c1ccccc1	inactive
CCCCC(CC)COC(=O)CCCCC(=O)OCC(CC)CCCC (stereo unspecified)	inactive
CC(C)CCCCCCOC(=O)CCCCC(=O)OCCCCCCC(C)C	inactive
C[C@@H]1C[C@H]2[C@@H]3CCC4=CC(=O)C=C[C@]4(C)[C@@]3(F)[C@@H](O)C[C@]2(C)[C@@]1(O)C(=O)COP(=O)(O)O	inactive
CCCCC(CC)COC(=O)CCCCC(=O)OCc1ccccc1 (stereo unspecified)	inactive
COc1ccc([N+](=O)[O-])cc1N	inactive
CC(C)(C)c1cc(C(C)(C)C)c(O)c(C(C)(C)C)c1	inactive
c1ccc2c(c1)ccc1ccccc12	inactive
CCCCCCCCOC(=O)CCCCCCCCC(=O)OCCCCCCCC	inactive
CC(C)(C)c1cccc(C(C)(C)C)c1O	inactive
CCC(C)(C)C1CCC(O)CC1 (stereo unspecified)	inactive
CCN(CC)CCNc1ccc(CNC=O)c2sc3ccc(OC)cc3c(=O)c12	inactive
CCCCC[C@H](O)CC(=O)CCc1ccc(O)c(OC)c1	inactive
